Spn DPM-DC inh – S. pneumoniae DPM-DC inhibitors, primary screen, biochemical, PK/LDH-coupled NADH fluorescence | 65,000 tested, 0.49% active | AID 556, 2006 | diphosphomevalonate decarboxylase (Streptococcus pneumoniae D39) | purified DPM-DC | calls only at 10 µM;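 active = the 320 compounds with the highest percent inhibition in the single-dose primary screen, excluding strongly autofluorescent ones, cut at about 32% in these data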;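 note: kinetic rate of NADH fluorescence loss reporting ADP formed by the decarboxylase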
NADH coupling – inhibitors of PK/LDH coupling enzymes, profiling panel, artefact control, biochemical, MLSMR library. coupled PK/LDH NADH assays, four targets. IC50, µM (doses to about 10 µM), for inactives: top-dose inhibition. 65,000 tested, 0.02% active. AID 774, 2007;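 active = single-dose screening hits from any of four coupled enzyme assays that gave an IC50 when retested across doses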;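 note: the DPM-DC format reads NADH fluorescence rather than 340 nm absorbance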
A340 absorber – compound light absorbance at 340 nm, profiling panel, artefact control, biochemical, MLSMR library, data from PS, PMK, MK assays; 65,000 tested, under 10 active; fold change at 10 µM; compound absorbance at 340 nm, fold over control;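 active = at 10 µM dose, initial 340 nm absorbance at least 2 fold that of control wells; inactive = change under 2 fold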;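 note: initial absorbance extrapolated from kinetic A340 decline of NADH oxidation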
Fluor 339 460 – intrinsic fluorescence of library compounds, ex339/em460 – biochemical, MLSMR library, data from DPM-DC assay, artefact control, profiling panel; fluorescence fold increase at 10 µM; 65,000 tested, 5.5% active; compound autofluorescence, ex339/em460 nm, NADH buffer; stronger effect = higher value; 1 = no-compound wells, NADH background; AID 709, 2007;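 active = at 10 µM, mean starting fluorescence two-fold or more over control wells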;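 note: signal is the first read of a kinetic run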
MK inhibit – S. pneumoniae MK inhibitors, primary screen, biochemical, PK/LDH-coupled NADH absorbance; mevalonate kinase [Streptococcus pneumoniae D39]; purified MK, PK/LDH-coupled NADH absorbance 340 nm; inhibition, % at 10 µM; 65,000 tested, 0.48% active; AID 555, 2006;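 active = ranked among the strongest by inhibition in the single 10 µM screen, a fixed top-ranked set picked for dose follow-up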
Spn PMK inh – S. pneumoniae PMK inhibitors, primary screen, biochemical, mevalonate pathway, pilot trial included. phosphomevalonate kinase (Streptococcus pneumoniae D39). purified PMK, PK/LDH-coupled NADH absorbance 340 nm. inhibition, % at 10 µM. 65,000 tested, 0.49% active;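 active = top-ranked compounds by inhibition in the single 10 µM screen, taking a fixed number of the strongest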;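 note: 0% = full reaction with DMSO carrier and 100% = background rate without enzyme reaction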
Active calls of the source: *; [ ] = dose if it differs, or a comment. Most compounds without a hit are left out; they make up all but 6.5% or so of the library.

`Cc1ccccc1NC(=O)c1nc[nH]c1C(=O)NCc1ccccc1` gave Spn DPM-DC inh inactive, NADH coupling 4.0%, A340 absorber 1.03, Fluor 339 460 1.07, MK inhibit 6.0 and Spn PMK inh 4.0.
COc1ccc(NC(=O)N(CCN2CCCC2)Cc2cc3cc(OC)c(OC)cc3[nH]c2=O)cc1 was read as Spn DPM-DC inh inactive, NADH coupling 9.0%, A340 absorber 1.16, Fluor 339 460 2.08*, MK inhibit 4.0 and Spn PMK inh 7.0.
`COc1ccc2[nH]c3c(NCCN(C(C)C)C(C)C)ncnc3c2c1` gave NADH coupling 4.0%, A340 absorber 1.1, Fluor 339 460 3.73*, MK inhibit 0.0 and Spn PMK inh 8.0.
`CCOC(=O)c1oc2c(CN3CCN(C)CC3)c(O)ccc2c(=O)c1-c1ccccc1OC` gave Spn DPM-DC inh inactive, NADH coupling 1.0%, A340 absorber 1.01, Fluor 339 460 0.97, MK inhibit 1.0 and Spn PMK inh 1.0.
CC1CN(c2nc3c(c(=O)n(Cc4ccc(Cl)cc4)c(=O)n3C)n2C)CC(C)O1 (stereo not drawn) was read as Spn DPM-DC inh inactive, NADH coupling 3.0%, A340 absorber 1.02, Fluor 339 460 1.08, MK inhibit 9.0 and Spn PMK inh 0.0.
COc1ccc(C2C=C(c3ccc(C)cc3)Nc3ncnn32)cc1 (stereo not drawn) was read as NADH coupling 5.0%, A340 absorber 1.05, Fluor 339 460 2.35*, MK inhibit 2.0 and Spn PMK inh 7.0.
Screening Cc1cc(C)nc(SCC(=O)N2CCC(C(N)=O)CC2)n1 returned Spn DPM-DC inh inactive, NADH coupling 5.0%, A340 absorber 1.04, Fluor 339 460 1.09, MK inhibit 5.0 and Spn PMK inh 9.0.
For Cc1ccc(-n2nc(C(=O)N3CCN(C)CC3)c3c4ccccc4n(C)c3c2=O)cc1 the results were Spn DPM-DC inh inactive, NADH coupling 4.0%, A340 absorber 0.99, Fluor 339 460 1.23, MK inhibit 2.0 and Spn PMK inh 10.0.
For O=c1c2ccccc2nc2n1CCN2Cc1ccc(Cl)cc1 the results were NADH coupling 5.0%, A340 absorber 1.04, Fluor 339 460 2.18*, MK inhibit 9.0 and Spn PMK inh 1.0.
For CC12CCC(=O)N1C(C(=O)O)Cc1c2[nH]c2ccccc12 (stereo not drawn) the results were Spn DPM-DC inh inactive, NADH coupling 5.0%, A340 absorber 1.02, Fluor 339 460 1.1, MK inhibit 2.0 and Spn PMK inh 13.0.
COc1ncnc2c1oc1nc(C(C)C)c3c(c12)CC(C)(C)OC3 was read as Spn DPM-DC inh inactive, NADH coupling 2.0%, A340 absorber 1.07, Fluor 339 460 1.11, MK inhibit 2.0 and Spn PMK inh 5.0.
For Nc1c2c(nc3ccccc13)N(c1ccccc1)CC2 the results were NADH coupling 21.0%, A340 absorber 1.08, Fluor 339 460 2.27*, MK inhibit 42.0* and Spn PMK inh 0.0.
`Clc1ccc(N2CCN(c3ncnc4c3oc3ccccc34)CC2)cc1` gave NADH coupling 7.0%, A340 absorber 1.05, Fluor 339 460 3.7*, MK inhibit 5.0 and Spn PMK inh 9.0.
Screening COCC(=O)Nc1c(C(=O)Nc2ccccc2OC)oc2ccccc12 returned Spn DPM-DC inh inactive, NADH coupling 2.0%, A340 absorber 1.01, Fluor 339 460 1.17, MK inhibit 2.0 and Spn PMK inh 11.0.
`Brc1ccccc1Cn1c(-c2cncs2)nc2ccccc21` gave Spn DPM-DC inh inactive, NADH coupling 0.0%, A340 absorber 1.05, Fluor 339 460 1.11, MK inhibit 0.0 and Spn PMK inh 0.0.
CCC1CCCCN1C(=O)COC(=O)c1ccc(S(=O)(=O)N2CCOCC2)cc1 (stereo not drawn) was read as Spn DPM-DC inh inactive, NADH coupling 2.0%, A340 absorber 1.01, Fluor 339 460 1.07, MK inhibit 2.0 and Spn PMK inh 5.0.
Screening CCN(CC)S(=O)(=O)c1ccc2[nH]cc(C(=O)NCCN3CCCCCC3)c(=O)c2c1 returned Spn DPM-DC inh inactive, NADH coupling 8.0%, A340 absorber 1.06, Fluor 339 460 2.92*, MK inhibit 0.0 and Spn PMK inh 17.0.
O=C(NC1CCN(C(=O)Nc2cccc(F)c2)CC1)C1CCCCC1 was read as Spn DPM-DC inh inactive, NADH coupling 6.0%, A340 absorber 0.98, Fluor 339 460 1.05, MK inhibit 0.0 and Spn PMK inh 17.0.
`O=C(c1ccc(N2CCCCS2(=O)=O)cc1)N1CCN(c2ccc(N3CCOCC3)nn2)CC1` gave NADH coupling 15.0%, A340 absorber 1.02, Fluor 339 460 2.14*, MK inhibit 10.0 and Spn PMK inh 20.0.
`O=C(Nc1ccc2oc(-c3ccncc3)nc2c1)c1cccs1` gave NADH coupling 2.0%, A340 absorber 1.04, Fluor 339 460 1.99, MK inhibit 4.0 and Spn PMK inh 5.0.
Screening CCc1c(C)c2ccc(OCC(=O)N(C)C)c(C)c2oc1=O returned NADH coupling 10.0%, A340 absorber 1.08, Fluor 339 460 3.54*, MK inhibit 13.0 and Spn PMK inh 6.0.
`Cc1c(NC(=O)CN2c3cccc4cccc(c34)S2(=O)=O)c(=O)n(-c2ccccc2)n1C` gave Spn DPM-DC inh active[may fluoresce], NADH coupling 2.0%, A340 absorber 1.01, Fluor 339 460 2.52*, MK inhibit 5.0 and Spn PMK inh 9.0.
O=C(CN1CCCC1)Nc1ccc(-c2nc3cc(NC(=O)CN4CCCC4)ccc3o2)cc1 was read as NADH coupling 12.0%, A340 absorber 1.26, Fluor 339 460 3.71*, MK inhibit 14.0 and Spn PMK inh 9.0.
For COc1cc2nc(-c3cccs3)oc(=O)c2cc1OC the results were Spn DPM-DC inh inactive, NADH coupling 10.0%, A340 absorber 1.27, Fluor 339 460 1.18, MK inhibit 11.0 and Spn PMK inh 3.0.
c1cc(-c2nnc(-c3ccncc3)o2)ccn1 was read as Spn DPM-DC inh inactive, NADH coupling 2.0%, A340 absorber 1.03, Fluor 339 460 1.07, MK inhibit 7.0 and Spn PMK inh 0.0.
Screening CCN(CC)c1nc(N)c2c(N)n(-c3ccccc3C)c(=S)c(C#N)c2c1C#N returned Spn DPM-DC inh inactive, NADH coupling 8.0%, A340 absorber 1.01, Fluor 339 460 1.79, MK inhibit 4.0 and Spn PMK inh 16.0.

Screens (PubChem)
